Data taken from PubChem BioAssay AID1159580 (chemical genetic matrix, 2015).
Hit rate of the full screen: of about 5,500 compounds, about 2,000 (36%) were called active. About 18% were inconclusive and are not listed. The list shows a part of the results. A number with no mark means an inactive call. Cut-off read from the data, not from the text of the source: active = normalized growth mostly below about 0.91 (no sharp cut-off); inconclusive = no clear call, values can overlap the other calls; inactive = mostly above about 0.92.

Assay: chemical genetic growth profiling, strain panel (AID 1159580);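 note: tested at 20 µM; growth read once vehicle control cultures reached saturation at 30 °C; 1 = growth at the plate median or of vehicle wells; lower values mean less growth of the strain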
Settings: S. cerevisiae deletion strains, growth OD
[1] = locus YAR019C, strain CDC15, hits give low values
[2] = locus YBL105C, strain PKC1, hits give low values
[3] = locus YBR135W, strain CKS1, hits give low values
[4] = locus YBR136W, strain MEC1, hits give low values
[5] = locus YBR160W, strain CDC28, hits give low values
[6] = locus YDL017W, strain CDC7, hits give low values
[7] = locus YDL028C, strain MPS1, hits give low values
[8] = locus YDL101C, strain DUN1, hits give low values
[9] = locus YDL108W, strain KIN28, hits give low values
[10] = locus YDL132W, strain cdc53, hits give low values
[11] = locus YDL214C, strain PRR2, hits give low values
[12] = locus YDR052C, strain DBF4, hits give low values
[13] = locus YDR054C, strain cdc34, hits give low values
[14] = locus YDR226W, strain ADK1, hits give low values
[15] = locus YDR477W, strain SNF1, hits give low values
[16] = locus YER123W, strain YCK3, hits give low values
[17] = locus YER133W, strain GLC7, hits give low values
[18] = locus YFL009W, strain cdc4, hits give low values
[19] = locus YFL029C, strain CAK1, hits give low values
[20] = locus YFR003C, strain YPI1, hits give low values
[21] = locus YFR019W, strain FAB1, hits give low values
[22] = locus YFR028C, strain CDC14, hits give low values
[23] = locus YGR040W, strain KSS1, hits give low values
[24] = locus YGR052W, strain FMP48, hits give low values
[25] = locus YGR092W, strain DBF2, hits give low values
[26] = locus YHR030C, strain SLT2, hits give low values
[27] = locus YHR079C, strain IRE1, hits give low values
[28] = locus YHR082C, strain KSP1, hits give low values
[29] = locus YHR205W, strain SCH9, hits give low values
[30] = locus YIL147C, strain SLN1, hits give low values
[31] = locus YJL095W, strain BCK1, hits give low values
[32] = locus YJL128C, strain PBS2, hits give low values
[33] = locus YJL157C, strain FAR1, hits give low values
[34] = locus YJR016C, strain ILV3, hits give low values
[35] = locus YJR066W, strain TOR1 (second series), hits give low values
[36] = locus YJR066W, strain TOR1, hits give low values
[37] = locus YKL048C, strain ELM1, hits give low values
[38] = locus YKL067W, strain YNK1, hits give low values
[39] = locus YKL101W, strain HSL1, hits give low values
[40] = locus YKL193C, strain SDS22, hits give low values
[41] = locus YKL203C, strain TOR2, hits give low values
[42] = locus YLR113W, strain HOG1, hits give low values
[43] = locus YLR133W, strain CKI1, hits give low values
[44] = locus YLR403W, strain SFP1, hits give low values
[45] = locus YML070W, strain DAK1, hits give low values
[46] = locus YMR001C, strain CDC5, hits give low values
[47] = locus YMR205C, strain PFK2 (second series), hits give low values
[48] = locus YMR277W, strain FCP1, hits give low values
[49] = locus YNL006W, strain LST8, hits give low values
[50] = locus YNL020C, strain ARK1, hits give low values
[51] = locus YNL161W, strain CBK1, hits give low values
[52] = locus YNL183C, strain NPR1, hits give low values
[53] = locus YNL207W, strain RIO2, hits give low values
[54] = locus YNL222W, strain SSU72, hits give low values
[55] = locus YNL307C, strain MCK1 (second series), hits give low values
[56] = locus YOL078W, strain AVO1, hits give low values
[57] = locus YOL136C, strain PFK27, hits give low values
[58] = locus YOR061W, strain CKA2, hits give low values
[59] = locus YOR119C, strain RIO1, hits give low values
[60] = locus YOR231W, strain MKK1, hits give low values
[61] = locus YOR329C, strain SCD5, hits give low values
[62] = locus YPL031C, strain PHO85, hits give low values
[63] = locus YPL153C, strain RAD53, hits give low values
[64] = locus YPL204W, strain HRR25, hits give low values
[65] = locus YPL209C, strain IPL1, hits give low values
[66] = locus YPL256C, strain CLN2, hits give low values
[67] = locus YPR025C, strain CCL1, hits give low values
[68] = locus YPR106W, strain ISR1, hits give low values
[69] = locus YPR111W, strain DBF20, hits give low values
[70] = strain NNK1, hits give low values
[71] = strain TSCII, hits give low values

Compound: O=C(Nc1ccc(OC(F)(F)F)cc1)N1CCN(c2nc(-c3ccccc3)ns2)CC1
- normalized growth [1]: 1
- normalized growth [2]: 1
- normalized growth [3]: 0.992
- normalized growth [4]: 0.992
- normalized growth [5]: 0.991
- normalized growth [6]: 0.992
- normalized growth [7]: 1.01
- normalized growth [8]: 0.97
- normalized growth [9]: 0.998
- normalized growth [10]: 1
- normalized growth [11]: 0.802
- normalized growth [12]: 0.992
- normalized growth [13]: 1
- normalized growth [14]: 0.995
- normalized growth [15]: 0.957
- normalized growth [16]: 0.861
- normalized growth [17]: 0.97
- normalized growth [18]: 0.991
- normalized growth [19]: 0.989
- normalized growth [20]: 0.98
- normalized growth [21]: 0.924
- normalized growth [22]: 0.997
- normalized growth [23]: 0.933
- normalized growth [24]: 0.906
- normalized growth [25]: 0.898
- normalized growth [26]: 0.893
- normalized growth [27]: 0.864
- normalized growth [28]: 0.905
- normalized growth [29]: 0.51 (active)
- normalized growth [30]: 0.994
- normalized growth [31]: 0.91
- normalized growth [32]: 0.843
- normalized growth [33]: 0.888
- normalized growth [34]: 1
- normalized growth [35]: 0.858
- normalized growth [36]: 1.01
- normalized growth [37]: 0.867
- normalized growth [38]: 0.844
- normalized growth [39]: 0.79
- normalized growth [40]: 0.987
- normalized growth [41]: 1.01
- normalized growth [42]: 0.733 (active)
- normalized growth [43]: 0.826
- normalized growth [44]: 0.905
- normalized growth [45]: 0.856
- normalized growth [46]: 0.992
- normalized growth [47]: 0.793
- normalized growth [48]: 0.989
- normalized growth [49]: 0.994
- normalized growth [50]: 0.818
- normalized growth [51]: 0.983
- normalized growth [52]: 0.815
- normalized growth [53]: 0.982
- normalized growth [54]: 0.994
- normalized growth [55]: 0.805
- normalized growth [56]: 0.997
- normalized growth [57]: 0.772
- normalized growth [58]: 0.856
- normalized growth [59]: 1
- normalized growth [60]: 0.843
- normalized growth [61]: 0.984
- normalized growth [62]: 0.952
- normalized growth [63]: 0.909
- normalized growth [64]: 0.941
- normalized growth [65]: 0.994
- normalized growth [66]: 0.832 (active)
- normalized growth [67]: 1
- normalized growth [68]: 0.929
- normalized growth [69]: 0.925
- normalized growth [70]: 0.909
- normalized growth [71]: 0.979

Compound: O=C(Nc1ccc(OC(F)(F)F)cc1)OC1CN(C(c2ccccc2)c2ccccc2)C1
- normalized growth [1]: 1
- normalized growth [2]: 0.995
- normalized growth [3]: 0.996
- normalized growth [4]: 0.999
- normalized growth [5]: 0.999
- normalized growth [6]: 0.999
- normalized growth [7]: 1
- normalized growth [8]: 0.984
- normalized growth [9]: 0.991
- normalized growth [10]: 1
- normalized growth [11]: 0.993
- normalized growth [12]: 0.99
- normalized growth [13]: 0.988
- normalized growth [14]: 0.995
- normalized growth [15]: 0.988
- normalized growth [16]: 0.96
- normalized growth [17]: 0.992
- normalized growth [18]: 0.988
- normalized growth [19]: 0.992
- normalized growth [20]: 0.998
- normalized growth [21]: 0.983
- normalized growth [22]: 1.01
- normalized growth [23]: 0.987
- normalized growth [24]: 1.1
- normalized growth [25]: 0.961
- normalized growth [26]: 0.9
- normalized growth [27]: 1.02
- normalized growth [28]: 1.06
- normalized growth [29]: 0.981
- normalized growth [30]: 1
- normalized growth [31]: 0.96
- normalized growth [32]: 0.993
- normalized growth [33]: 0.986
- normalized growth [34]: 1.01
- normalized growth [35]: 0.981
- normalized growth [36]: 0.98
- normalized growth [37]: 0.961
- normalized growth [38]: 0.969
- normalized growth [39]: 0.982
- normalized growth [40]: 1.01
- normalized growth [41]: 1.02
- normalized growth [42]: 0.943
- normalized growth [43]: 0.972
- normalized growth [44]: 0.973
- normalized growth [45]: 0.966
- normalized growth [46]: 1
- normalized growth [47]: 0.967
- normalized growth [48]: 1.01
- normalized growth [49]: 0.994
- normalized growth [50]: 0.969
- normalized growth [51]: 1
- normalized growth [52]: 0.969
- normalized growth [53]: 0.985
- normalized growth [54]: 1
- normalized growth [55]: 1
- normalized growth [56]: 1
- normalized growth [57]: 0.986
- normalized growth [58]: 0.987
- normalized growth [59]: 1.06
- normalized growth [60]: 1.01
- normalized growth [61]: 0.999
- normalized growth [62]: 0.99
- normalized growth [63]: 0.961
- normalized growth [64]: 0.96
- normalized growth [65]: 0.984
- normalized growth [66]: 1
- normalized growth [67]: 1
- normalized growth [68]: 0.991
- normalized growth [69]: 0.977
- normalized growth [70]: 0.981
- normalized growth [71]: 1.01
